From PubChem BioAssay (Tox21)
Records with an inconclusive call do not appear. Calls of active or inactive are those of the source. Calls follow the shape of the dose curve; as a rule, active = well fitted activation curve with a large enough effect in the signal ratio in the repeat runs (not every such curve was filed as active); inconclusive = weak or mixed curves, or effect the other way; inactive = flat fitted curve, though single readings scatter; the % refers to the signal ratio.

Experiment: qHTS assay to identify small molecule agonists of the endoplasmic reticulum stress response signaling pathway (AID 1159516)
Conditions: ESRE-bla HeLa, ER stress beta-lactamase reporter, 5 h; series mostly up to 61 µM
Source text: National Center for Advancing Translational Sciences [NCATS]
NIH Chemical Genomics Center [NCGC]
U.S. Environmental Protection Agency [EPA]
National Institutes of Environmental Health Sciences [NIEHS]
National Toxicology Program [NTP]
U.S. Food and Drug Administration [FDA]
Endoplasmic Reticulum (ER) plays an important role in cellular signaling, protein folding/maturation, stress response, lipid biosynthesis, calcium storage and release etc. Under stress conditions, proteins in ER misfold or unfold, and leading to the expression of ER stress responsive genes. ER stress has been associated with a variety of pathophysiological conditions such as cancer, inflammation, neurodegenerative diseases, diabetes, ischemic heart disease etc. To identify the compounds that induce ER stress response, an ER stress reporter cell line, CellSensor ESRE-bla HeLa (Life Technologies, Carlsbad, CA) containing a beta-lactamase reporter gene under control of the Endoplasmic reticulum Stress Response Element (ESRE) was used to screen Tox21 10K compound library.
Tox21 Assay Protocol Summary:
ESRE-bla HeLa cells were dispensed at 1,500 cells/6 uL of assay medium per well into black wall/clear-bottom 1536-well plates using a Multidrop Combi (ThermoFisher Scientific, Waltham, MA) dispenser. After the assay plates were incubated at 37 C and 5% CO2 for an overnight, 23 nL of compounds dissolved in DMSO, positive controls or DMSO only was transferred to the assay plate by a Pintool station (Kalypsys, San Diego, CA). The assay plates were incubated at 37 C and 5% CO2 for 5 hr. One uL of LiveBLAzer B/G FRET substrate (Life Technologies) was added using a Flying Reagent Dispenser (Aurora Discovery, San Diego, CA) and the plates were incubated at room temperature for 2 hr. Fluorescence intensity (405 nm excitation, 460 nm and 530 nm emissions) was measured using an Envision plate reader (PerkinElmer, Shelton, CT).

| SMILES | outcome |
| --- | --- |
| Cc1cccc(Nc2ccncc2S(=O)(=O)NC(=O)NC(C)C)c1 | inactive |
| NS(=O)(=O)c1ccc(Cl)c(S(N)(=O)=O)c1 | inactive |
| C[C@H]1O[C@H](O[C@H]2[C@H](O)[C@@H](O)[C@@H](O[C@H]3[C@H](O)[C@@H](O)[C@H](O)O[C@@H]3CO)O[C@@H]2CO)[C@H](O)[C@@H](O)[C@@H]1N[C@H]1C=C(CO)[C@@H](O)[C@H](O)[C@H]1O | inactive |
| CCCCCCCCCCCCCCCC(=O)NCCO | inactive |
| Cc1ccccc1C | inactive |
| O=C(O)/C=C/c1ccccc1 | inactive |
| O=P(O)(O)OCC(O)CO (stereo not given) | inactive |
| CCCCCCCCCCC | inactive |
| CN(C1CCCCC1)S(=O)(=O)c1ccccc1N | inactive |
| CCOC(=O)CC#N | inactive |
| CC(=O)OC(C)(C)Cc1ccccc1 | inactive |
| NS(=O)(=O)c1cc2c(cc1Cl)NC(C(Cl)Cl)NS2(=O)=O (stereo not given) | inactive |
| CC(C)SCc1ccco1 | inactive |
| FC(F)(F)c1ccc(Cl)cc1Cl | inactive |
| C=CCOCC(O)CCl (stereo not given) | inactive |
| CCCCC(CC)COC(=O)c1ccccc1 (stereo not given) | inactive |
| C[C@H](CCC(=O)NCC(=O)O)[C@H]1CC[C@H]2[C@@H]3[C@H](O)C[C@@H]4C[C@H](O)CC[C@]4(C)[C@H]3C[C@H](O)[C@]12C | inactive |
| CCS(=O)(=O)CCn1c([N+](=O)[O-])cnc1C | inactive |
| CC(=O)N1CCN(c2ccc(O)cc2)CC1 | inactive |
| CCOc1ccc(NC(=O)OC(C)C)cc1OCC | inactive |

| SMILES | outcome |
| --- | --- |
| CC(Cl)COP(=O)(OCC(C)Cl)OCC(C)Cl (stereo not given) | inactive |
| CCCCCCCCOC(C)=O | inactive |
| COC(/C=C(\C)CCC=C(C)C)OC | inactive |
| OC[C@@H](O)[C@H](O)[C@@H](O)[C@@H](O)CO | inactive |
| C=CCOc1c(Br)cc(C(C)(C)c2cc(Br)c(OCC=C)c(Br)c2)cc1Br | inactive |
| CC1CCC(C(C)(C)S)C(=O)C1 (stereo not given) | inactive |
| C[C@H](CCC(=O)O)[C@H]1CC[C@H]2[C@@H]3[C@H](O)C[C@@H]4C[C@H](O)CC[C@]4(C)[C@H]3C[C@H](O)[C@]12C | inactive |
| COCCOCCOCCOC | inactive |
| C/C=C(\C)C(=O)OCC/C=C\CC | inactive |
| NS(=O)(=O)c1ccccc1OC(F)(F)F | inactive |
| C1CCN2C[C@@H]3C[C@@H](CN4CCCC[C@@H]34)[C@H]2C1 | inactive |
| Cc1ccc2c(c1)c1c3n2CCNC3CCC1 (stereo not given) | inactive |
| CCCCCCCCCCCCC | inactive |
| COC(=O)CCC(=O)O | inactive |
| NCCc1ccn[nH]1 | inactive |
| COc1cc(C=O)ccc1OC(=O)C(C)C | inactive |
| CCCCCCCC[Si](OCC)(OCC)OCC | inactive |
| CO[Si](CCCCl)(OC)OC | inactive |
| C1=CCC(c2ccccc2)CC1 (stereo not given) | inactive |
| CN[C@@H]1[C@@H](O)[C@@H](O[C@@H]2[C@H](O)[C@H](O[C@H]3OC(CN)=CC[C@H]3N)[C@@H](N)C[C@H]2N)OCC1(C)O (stereo not given in full) | inactive |
